The campaign covered roughly 290,000 compounds. About 60 (0.02%) were called active. Another 1% or so got no clear call; they are omitted. No rule for the calls is given here. Only a sample is shown. Potency and affinity values are given separately.
Experiment: inhibition of WNV-induced cytopathic effect – cell-based, CPE readout (AID 1621)
Conditions: West Nile virus-infected cells, at 10 µM, active compounds read high

CPE inhibition, inactive:
Cc1ccc(-c2cc(C(=O)NCCCN3CCOCC3)c3ccccc3n2)cc1C 0.07%
CCOc1ccc(-c2cc(C(=O)NCCCN3CCCC3)c3ccccc3n2)cc1 11.7%
O=C(NCc1ccc(F)cc1)C1CCCN(S(=O)(=O)c2ccc(-n3cnnn3)cc2)C1 (configuration not stated) 0.7%
CN(C)CCCN1c2ccccc2CCc2ccc(Cl)cc21 -0.38%
CN(C)CCCN1c2ccccc2CCc2ccccc21 -0.69%
COc1ccc(/C=C/C(=O)OCC(=O)NCc2ccco2)c(OC)c1 -0.46%
CCC(C)C(=O)N1CCCC(c2nc(-c3cccs3)no2)C1 (configuration not stated) -0.34%
COc1ccccc1OCCn1cc(/C=N/NC(N)=S)c2ccccc21 -0.18%
Cc1cccc(-n2c(SCC(=O)O)nc3sc4c(c3c2=O)CCCC4)c1 0.2%
C[C@@H]1C[C@@H]2OC(=O)[C@]3(C)[C@H]2[C@@H](OC3(C)O)[C@]2(C)C(=O)C=C[C@H]12 (some centres not stated) 1.25%
CCOC(=O)C1CCN(C(=S)Nc2cc(OC)c(OC)cc2C(=O)OC)CC1 0.82%
O=C(NCCCN1CCCC1)c1ccc2c(c1)N(Cc1ccccc1F)C(=O)c1ccccc1S2=O (configuration not stated) -0.62%
Cc1ccccc1CN1C(=O)c2ccccc2S(=O)c2ccc(C(=O)NCCCN3CCOCC3)cc21 (configuration not stated) -0.39%
Cc1ccc(-c2csc(N3CCN(c4cc5c(cc4Cl)nc(C)n5CCN4CCCCC4)CC3)n2)cc1 0.49%
O=[N+]([O-])c1ccc(C(O)CSC(=S)N2CCCCC2)cc1 (configuration not stated) -0.96%
CCN1CCN(c2ccc(S(=O)(=O)N3CCCCC3)cc2NC(=O)Cc2c(F)cccc2Cl)CC1 0.49%
CCN1CCN(c2ccc(S(=O)(=O)N3CCCCC3)cc2NC(=O)Cc2ccc(OC)cc2)CC1 0.99%
COc1ccc(Cl)cc1C(=O)NCCCSc1ccccc1 -1.17%
COc1ccc(CNC(=O)CCN2C(=O)c3ccncc3C2=O)cc1OC 0.59%
COc1cc(-c2nc(C(=O)NC3CCCCC3)cc3c2[nH]c2ccccc23)cc(OC)c1OC 1.01%
N=c1c(C(=O)NCCN2CCOCC2)cc2c(=O)n3ccccc3nc2n1Cc1ccc(F)cc1 0%
Cc1cccn2c(=O)c3cc(C(=O)NCCN4CCOCC4)c(=N)n(CCN4CCOCC4)c3nc12 -0.04%
CN1C(=O)c2ccc(C(=O)NCc3ccco3)cc2C1=O 1.39%
c1ccc(Sc2ncnc3c2oc2ccccc23)nc1 1.08%
ClC(/C=N/n1cnnc1)=C/c1ccccc1 2.95%
CC(/C=N/n1cnnc1)=C\c1ccccc1 -0.2%
Cc1ccc2nc(Nc3ccccc3)c(C=O)c(=O)n2c1 -0.78%
CCN(CC)C(=O)Nc1c(C)n(C)n(-c2ccccc2)c1=O 0.37%
CCOC(=O)c1c(CN2CCOCC2)n(-c2ccccc2)c2cc(Br)c(O)cc12 1.59%
CCOC(=O)c1c(CN2CCN(C)CC2)n(-c2ccccc2)c2cc(Br)c(O)cc12 0.39%
COc1ccc(CCN(C)C(=O)c2cccc(S(=O)(=O)NCc3ccccc3)c2)cc1OC -1.05%
O=C1N[C@@H](Cc2ccccc2)C(=O)N2[C@@H]1C[C@@]1(Br)c3ccccc3N(S(=O)(=O)c3ccccc3)[C@@H]21 -0.59%
CC(C)c1cc(C(C)C)c(S(=O)(=O)N2c3ccccc3[C@@]3(Br)C[C@H]4C(=O)N[C@@H](Cc5ccccc5)C(=O)N4[C@@H]23)c(C(C)C)c1 2.08%
CCOC(=O)c1c(C)c(C(=O)NCc2cccs2)c(C)n1CC -0.75%
Fc1cccc(Cl)c1Cn1nnc2c(N3CCC4(CC3)OCCO4)ncnc21 0.17%
COc1cc2c(O)c3c(c(-c4ccc5c(c4)OCO5)c2cc1OC)C(=O)OC3 12.1%
COc1ccc(C(=O)Oc2ccc3c(c2)OCO3)cc1OC 0.51%
Cc1nn(Cc2ccccc2Cl)c2sc(C(=O)OC3CCCC3=O)cc12 (configuration not stated) -0.34%
O=C(NCC(c1cccnc1)N1CCOCC1)NC1CCCCC1 (configuration not stated) 0.45%
COC(=O)c1c(-c2ccc(C)cc2)csc1NC(=O)c1c(-c2ccccc2)noc1C 0.29%
CCOC(=O)c1c(-c2ccc(F)cc2)csc1NC(=O)c1c(-c2ccccc2)noc1C -0.66%
COc1cc(C(=O)N2CCCN(c3nc4cc(C)ccc4cc3C#N)CC2)cc(OC)c1OC 0.84%
COCCCNC(=S)N1CCCN(c2nc3cc(C)ccc3cc2C#N)CC1 -0.77%
COc1cc(-c2csc(NC3CCCCC3)n2)cc(OC)c1OC -0.66%
COc1ccc(/C=C2\SC(=S)N(NS(=O)(=O)c3ccc(C)cc3)C2=O)c(OC)c1 -0.03%
N=C1C(c2nc(-c3ccc(F)cc3)cs2)=C(O)CN1CCCN1CCOCC1 2.36%
O=C(CN1CCOCC1)Nc1nc(-c2ccc(Cl)cc2)cs1 -0.54%
CNc1nc2ccccc2n1CC(=O)c1ccccc1 -1.12%
Cc1cccc(NC(=O)CCN2CCOCC2)c1 0.1%
CCOC(=O)c1sc(=NC(=O)c2cccs2)n(C)c1C 0.29%
CCN(CCCNC(=O)c1cc2c(-c3cccc(OC)c3)nn(C)c2s1)Cc1ccccc1 11.5%
CCN(CC)CCNC(=O)c1cc2c(-c3cccc(OC)c3)nn(C)c2s1 10.3%
Cc1c(C(=O)c2ccc(Cl)c([N+](=O)[O-])c2)c2ccccn2c1CCC#N 0.29%
O=C(CN1C(=O)NC2(CCCCCC2)C1=O)Nc1ccc(S(=O)(=O)N2CCOCC2)cc1 0.5%
CSCCC(N=Cc1c(O)n(-c2ccc(F)cc2)c(=O)[nH]c1=O)C(=O)O (configuration not stated) 0.06%
COc1ccc(-c2csc(N(CCCN(C)C)C(=O)c3ccccc3F)n2)cc1 -0.14%
COc1ccc(-c2csc(N(CCCN(C)C)C(=O)c3cccs3)n2)cc1 0.38%
